The values that follow come from PubChem BioAssay (NCI).

Compounds without any hit were thinned out: in the full panel of roughly 83,000, 20% have a hit.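 The test compound was applied at a single concentration to cells in 96-well plates for 48 hours, and percent growth was recorded.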 The source made the active and inactive calls.

In the assay the test system is SR leukemia. The assay is described as follows: NCI-60 one-dose screen, 48 h (100 = growth as untreated, 0 = no growth, -100 = all killed). The note with it: 10 µM unless noted. As to the method: Growth inhibition of the SR human tumor cell line is measured as a screen for anti-cancer activity. Cells are grown in 96 well plates and exposed to the test compound for 48 hours. Compounds are tested at a single concentration, which is 10^-5 M for most compounds. The reported endpoint is percent growth (GI% or GIPRCNT), where numbers from 0 - 100% represent growth inhibition, and numbers from -100% - 0 represent cell death. For example, a value of 40 represents 60% growth inhibition. A value of 0 means no net growth occurred over the course of the experiment. A value of -40 indicates 40% of cells at the beginning of the experiment died by the end of the experiment. A value of -100 means all cells are dead at the end of the experiment.
NCI-60 Human Tumor Cell Lines Screen was performed using the standard one-dose NCI protocol, which is described in more detail at https://dtp.cancer.gov/discovery_development/nci-60/default.htm.
Compounds with GIPRCNT values below 10 were considered active. Activity score was based on GIPRCNT using the following formula: […]
Score is 0 for GIPRCNT values of 100 or above, 50 for GIPRCNT values of 0, and 100 for GIPRCNT values of -100.
Regarding `C[C@H]1[C@H](C)CC[C@]2(C(=O)Nc3ccc4ncccc4c3)CC[C@]3(C)C(=CC[C@@H]4[C@@]5(C)CCCNC(C)(C)[C@@H]5CC[C@]43C)[C@H]12`, the growth is -49.2% (active).

With `COc1cc2c(-c3cc4c(cc3CNCCc3ccc5c(c3)OCO5)OCO4)cccc2c(OC)c1O`, the growth is 27.8% (inactive).

With `Oc1ccc(C(c2ccc(O)cc2)c2ccc(Br)cn2)cc1`, the growth was 104% (inactive).

With `Cc1cc(C(=O)/C=C/c2ccc[nH]2)ccc1-n1ccc(C(F)(F)F)n1`, the growth was 28.4% (inactive).

Take `CCN(CC)CCOc1ccc(NC(=O)C(C(C)C)N2C(=O)/C(=C/c3ccc(Br)cc3)SC2=S)cc1` (stereo not given): the growth is -42% (active).

For `O=C(Cn1c[n+](CC(=O)c2ccc(-c3ccccc3)cc2)c2ccccc21)Nc1cccc2cccnc12`, the growth is -17.1% (active).

Turning to `COc1ccccc1/C(C)=N/NC(=O)CSc1nc2ccccc2c(=O)n1Cc1ccc(S(N)(=O)=O)cc1`, the growth was 96.1% (inactive).

In the case of `CCN1Cc2nc3sc(C)c(C)c3c(=O)n2C=C1C`, the growth is -9.23% (active).

For the compound `Cn1nc(CC#N)c2c(=N)n(N)cnc21`, the growth was 93.4% (inactive).

With `COc1ccc2[nH]c(=O)c(CN3CCN(c4nccc(-c5ccc(Cl)cc5)n4)CC3)cc2c1`, the growth is 70.3% (inactive).

Regarding `CN[C@@H](C)C(=O)N[C@H]1CCS[C@H]2CC(C)(C)[C@@H](C(=O)N[C@H]3c4ccccc4C[C@H]3OCC#CC#CCO[C@@H]3Cc4ccccc4[C@@H]3NC(=O)[C@H]3N4C(=O)[C@@H](NC(=O)[C@H](C)NC)CCS[C@H]4CC3(C)C)N2C1=O`, the growth is 36.1% (inactive).

As for `C=C(C)[C@@H]1CC[C@]2(C(=O)N[C@@H](Cc3ccccc3)C(=O)OC)CC[C@]3(C)[C@H](CC[C@@H]4[C@@]5(C)CCC(=O)C(C)(C)[C@@H]5CC[C@]43C)[C@@H]12`, the growth is 85.3% (inactive).

For `Cc1cc2nc3c4cccc(O)c4n(CCN(C)C)c3nc2cc1C`, the growth is 4.12% (active).

Take `O=S(=O)(NCCNc1nccc(-c2c(-c3cccc(O)c3)nc3occn23)n1)c1cccc(F)c1`: the growth was 84.7% (inactive).

On to `COC(=O)/C=C1\S/C(=N\NC(=O)c2cc3ccc2/C=C\c2ccc(cc2)/C=C\3)N(c2ccccc2)C1=O`, for which the growth is -15.6% (active).

As for `COc1ccc(/C=C(\C#N)n2nc3cccc(F)c3n2)cc1`, the growth is 82.4% (inactive).

Regarding `O=C(c1nnc(Nc2ccccc2Br)o1)c1c[nH]c2ccccc12`, the growth is 103% (inactive).

Regarding `COc1ccc(N2CCN(c3ccc(NC4=C(Cl)C(=O)c5ncccc5C4=O)cc3)CC2)cc1`, the growth is 12.9% (inactive).

On to `COCc1cnccc1NC1CCCCCC1`, for which the growth was 101% (inactive).

Turning to `COc1cc2c(cc1OC)C(=O)/C(=C/c1cc(C)c(O)c(C)c1)S2`, the growth was 18.7% (inactive).

Turning to `O=C1Nc2cc(-c3ccc(NC(=O)c4ccccc4)cc3)ccc2/C1=C/c1ccc[nH]1`, the growth is 29.7% (inactive).

Regarding `O=C(Nc1ncc(Cc2cc(Cl)ccc2Cl)s1)c1cccs1`, the growth is 22.9% (inactive).

With `CN1C(N2CCN(S(=O)(=O)c3ccccc3)CC2)=NS(=O)(=O)c2ccccc21`, the growth is 32.2% (inactive).

For `COc1cccc(-c2cc(C(=O)Nc3ccc(/C=C/c4ccc(OC5CCN(C)CC5)cc4)cc3)ccc2OC)c1`, the growth is -44.4% (active).

For the compound `Cn1c2ccccc2c2c3c(c4c5ccccc5n(C)c4c21)C(=O)OC3`, the growth is 83.9% (inactive).

Regarding `COc1ccc(C(=O)/C=C/c2cc3ccccc3n3nnnc23)cc1`, the growth was 92.3% (inactive).

As to `O=C1c2ccc3c4c(ccc(c24)C(=O)N1CCCNCc1ccccc1)C(=O)N(CCCNCc1ccccc1)C3=O`, the growth is -47.2% (active).

Turning to `CNCCn1c(=O)c2cc(OC)c(OC)cc2c2ccc3cc4c(cc3c21)OCO4`, the growth was -22.4% (active).

Turning to `O=C1c2ccc3c4c(ccc(c24)C(=O)N1CCCNCc1ccccc1Cl)C(=O)N(CCCNCc1ccccc1Cl)C3=O`, the growth is -34.4% (active).

For the compound `Cc1ccc(-n2cc(-c3ccccc3)c3c2N=NN2CCN=C32)cc1`, the growth is 86% (inactive).

Turning to `C#CCNC(=O)[C@H](Cc1ccccc1)NC(=O)[C@]12CC[C@@H](C(=C)C)[C@@H]1[C@H]1CC[C@@H]3[C@@]4(C)CCC(=O)C(C)(C)[C@@H]4CC[C@@]3(C)[C@]1(C)CC2`, the growth is 42% (inactive).

For `COc1ccc(C(=O)C2C(C#N)C(C#N)C3C=Cc4ccccc4N32)cc1` (stereo not given), the growth is 21.3% (inactive).

For `O=C(Nc1ccc(-c2ccc3c(c2)NC(=O)/C3=C\c2ccc[nH]2)cc1)NC1CC1`, the growth was 34.8% (inactive).

Regarding `CC(=O)c1ccc(NS(=O)(=O)c2cccc(C(=O)Nc3ccc(Br)cc3)c2)cc1`, the growth was 87.8% [25 µM] (inactive).

For the compound `CCCCCN1C=C/C(=C\C(=O)N(C)c2ccccc2Br)c2ccccc21`, the growth was 74.3% (inactive).

As for `C/C=C(\C)C(=O)NC1=CC[C@@]2(C)C(=CCC3C2CC[C@@]2(C)C3CC[C@@H]2C(C)N(C)C)C1=O` (stereo not given in full), the growth was 27.7% (inactive).

Take `CC(=O)N1N=C(c2ccc(-n3ccc(C(F)(F)F)n3)c(F)c2)CC1c1ccc[nH]1` (stereo not given): the growth is 92.8% (inactive).

Turning to `CCOC(=O)[C@@H]1CCCN(S(=O)(=O)c2ccc(S(=O)(=O)N(CC)CC)c(F)c2)C1`, the growth is 60.1% (inactive).

In the case of `COc1cc(/C=C2\COc3ccc(-c4ccccc4)cc3C2=O)cc(OC)c1`, the growth is 58.5% (inactive).

As to `CCN(CC)CCCC(C)Nc1cc(O)cc2cccnc12` (stereo not given), the growth is 132% (inactive).
